Our source for the GTP binding, percent of control values is PubChem BioAssay.

For the test, the target named is GTPase HRas (Homo sapiens) (UniProt P01112). In words: inhibitors of GTP binding to wildtype Ras, dose response, biochemical, multiplex bead flow cytometry (AID 1335). The note with it: bead-based flow cytometry, Bodipy-GTP binding to GST-Ras; at 100 µM (top of the series) unless noted.
Sequence of GTPase HRas (Homo sapiens) (P01112 whole entry, looked up): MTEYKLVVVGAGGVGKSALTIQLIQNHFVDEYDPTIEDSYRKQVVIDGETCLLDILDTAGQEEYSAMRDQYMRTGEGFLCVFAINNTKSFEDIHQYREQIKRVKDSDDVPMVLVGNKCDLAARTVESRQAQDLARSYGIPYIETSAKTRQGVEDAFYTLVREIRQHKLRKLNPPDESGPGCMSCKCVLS
With `NC(=O)c1c(NC(=O)c2cnccn2)sc2c1CCCC2`, the GTP binding, percent of control was 134%.

`COc1ccc(CC(=O)Nc2ccc(S(=O)(=O)NC(C)C)cc2)cc1`: the GTP binding, percent of control was found to be 66.7%.

On to `Cc1cccc(CN2C(=O)N/C(=C/c3ccc(C)s3)C2=O)c1`, for which the GTP binding, percent of control is 82.5%.

For `COc1ccc(S(=O)(=O)N2CCOCC2)cc1C(=O)Nc1nc2ccccc2s1`, the GTP binding, percent of control came out at 55.9%.

For `Cc1n[nH]c(=S)c2nn(-c3cccc(Cl)c3)c(C)c12`, the GTP binding, percent of control was 71.1%.

The molecule `O=C(O)c1ccc(CNCc2ccc(F)cc2)cc1` had a GTP binding, percent of control of 87.8%.

`CCOc1ccc(NC(=S)N=Nc2c(O)[nH]c3ccccc23)cc1` showed a GTP binding, percent of control of 74.3%.

`COc1cccc(Nc2c(F)c(F)c(F)c(F)c2C(=O)O)c1`: the GTP binding, percent of control worked out at 60.7%.

For `Oc1c(C(c2ccccn2)N2CCOCC2)ccc2cccnc12` (stereo not given), the GTP binding, percent of control was found to be 70.9%.

With `COc1ccc2c(c1)c(C(=O)O)cn2CCOc1ccccc1C`, the GTP binding, percent of control came out at 204%.

Consider `Cc1cccc(C)c1CCNc1ncccc1C(=O)O`, for which the GTP binding, percent of control worked out at 245%.

As to `Cc1[nH]c2ccccc2c1C(=O)CNc1nccs1`, the GTP binding, percent of control came out at 58%.

Turning to `CCCCCCCCCCCC(=O)c1c(O)cccc1O`, the GTP binding, percent of control came to 79.8%.

`CCOc1ccc(-n2c(C)nc3cc(C(=O)NCc4ccc5c(c4)OCO5)ccc32)cc1` had a GTP binding, percent of control of 62.5%.

In turn, `COc1ccc(S(=O)(=O)N2CCN(CC(=O)Nc3cc(C(F)(F)F)ccc3Cl)CC2)cc1` returned a GTP binding, percent of control of 153%.

In turn, `COc1cc(/C=N\NC(=O)CNC(=O)C2COc3ccccc3O2)ccc1O` (stereo not given) showed a GTP binding, percent of control of 62.3%.

The molecule `Cc1cc(C)cc(Nc2cc(C(=O)O)c3ccccc3n2)c1` came in with a GTP binding, percent of control of 80.4%.

Take `Cc1sc2nc3c4ccccc4c(NCc4ccco4)nn3c(=O)c2c1C`: the GTP binding, percent of control came to 104%.

`COc1ccccc1Nc1nc(-c2c(C)nc3ncccn23)cs1`: the GTP binding, percent of control came out at 57.6%.

`O=C(O)c1cc(C(=O)O)cc(-c2ccc(/C=c3/sc4nc5ccccc5n4c3=O)o2)c1` showed a GTP binding, percent of control of 72.3%.

In the case of `CC(=O)Nc1cccc(C#CC(=O)c2ccc([N+](=O)[O-])cc2)c1`, the GTP binding, percent of control amounted to 178%.

The molecule `CC(C)c1nc2oc3c(=O)[nH]cnc3c2c2c1CCC2` registered a GTP binding, percent of control of 108%.

`OCCC1CN(Cc2ccccc2O)CCN1CCc1ccccc1` (stereo not given) returned a GTP binding, percent of control of 82.7%.

As to `Cc1ccccc1-n1c(SCc2c(C)noc2C)nnc1-c1cccnc1`, the GTP binding, percent of control worked out at 179%.

The molecule `COc1ccc(C2=Nn3c(nnc3-c3ccccn3)SC2)cc1OC` gave a GTP binding, percent of control of 44.4%.

With `C/C(=N\NC(=O)c1ccc(Cl)c(S(=O)(=O)Nc2ccccc2Cl)c1)c1ccncc1`, the GTP binding, percent of control was 54%.

`O=S(=O)(CC(CN1CCOCC1)N1CCOCC1)c1ccccc1` (stereo not given) came in with a GTP binding, percent of control of 92.1%.

Take `COc1cc(CCNc2ccc3nnc(-c4ccccc4)n3n2)cc(OC)c1OC`: the GTP binding, percent of control was 44%.

On to `COc1ccc(N(CC(=O)Nc2cccc(C)c2C)S(=O)(=O)c2c(C)n[nH]c2C)cc1`, for which the GTP binding, percent of control turned out to be 74.3%.

On to `COc1ccc(-c2nn3c(-c4ccccn4)nnc3s2)cc1OC`, for which the GTP binding, percent of control came to 52.9%.

Regarding `O=C(O)C1=C[C@H](c2ccc(C(F)(F)F)cc2)C[C@H](OCc2ccc(CO)cc2)O1`, the GTP binding, percent of control stood at 87.2%.

In turn, `N#CCc1c(C#N)c(N)nc(N2CCN(C=O)CC2)c1C#N` displayed a GTP binding, percent of control of 75.4%.

In the case of `Cc1ccc(Nc2cc(C(=O)O)c3ccccc3n2)cc1C`, the GTP binding, percent of control was 84.7%.

Turning to `Cc1ccc(C2=NN(S(=O)(=O)c3ccccc3)C(c3ccccc3O)C2)cc1` (stereo not given), the GTP binding, percent of control was determined as 104%.

`Cc1ccccc1COc1cccc(C)c1C(=O)O` came in with a GTP binding, percent of control of 200%.

Turning to `CCn1c(SCC(=O)O)nnc1-c1cc2c(C)nn(-c3ccccc3)c2s1`, the GTP binding, percent of control worked out at 64.4%.

`CCn1c2ccccc2c2nnc(SCC(=O)NCCOC)nc21` registered a GTP binding, percent of control of 59.6%.

In the case of `CCOCCCNc1nc(=S)[nH]c2cc(OC)c(OC)cc12`, the GTP binding, percent of control was found to be 99.7%.

Molecule `Cc1ccc(-c2c(C(=O)O)c(C(=O)O)c3n2CCC3)cc1` gave a GTP binding, percent of control of 78.1%.

`Clc1ccc(CN(Cc2ccc(Cl)cc2)c2nn[nH]n2)cc1` registered a GTP binding, percent of control of 85%.
